What all share (assay): NCI-60 one-dose screen, 48 h (100 = growth as untreated, 0 = no growth, -100 = all killed)
Holding throughout (conditions): 10 µM

In test [1] the test system is NCI-H23 lung.
For test [2], the system named is NCI-H226 lung.
For test [3], the system named is NCI-H322M lung.
Test [4] deals with HOP-62 NSCLC.
Test [5] deals with NCI-H460 lung.
Test [6] deals with HOP-92 NSCLC.
The subject of test [7] is NCI-H522 lung.
The test system of test [8] is A549/ATCC NSCLC.
For test [9], the system named is 786-0 renal.
The subject of test [10] is COLO 205 colon.

About 83,000 compounds went through this panel and 20% of them were active in at least one assay; those are over-represented in the sample as a whole.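 96-well plates, one dose, 48 hours. Percent growth reported; active if below 10.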 Values without a mark were called inactive. The source made the active and inactive calls.

`Cc1cc(Cl)ccc1Nc1nc(C(F)(F)F)ccc1C(=O)N/N=C/c1ccccc1Cl`: the growth in test [1] was 16.9%; in [2], -12.4% (active); in test [3], 9.54% (active); in test [4], -6.31% (active); in test [5], 5.74% (active); in test [6], -1.9% (active). For the same compound, the growth was -2.69% (active) in [7], 13.5% in test [8], -40.1% (active) in test [9] and 4.36% (active) in [10].
As for `CCN(CCCNC(=O)Cc1cc(=O)oc2cc(N(C)C)ccc12)CCNc1ccnc2cc(Cl)ccc12`, the growth in test [1] was 94.9%; in [2] it was 93.1%; in test [3] it was 91%; in test [4] it was 85.6%; in test [5], 92.3%; in [6], 59.5%. The growth was 56.8% in test [7], 93.4% in test [8], 86.3% in [9] and 68.1% in test [10].
As to `C=CCNC(=S)NN`, the growth in test [1] is 98.2%; in test [2], 106%; in [3] it was 82.4%; in test [4], 81.2%; in test [5], 99%; in test [6], 84.6%. The growth in [7] is 91.6%; in test [8], 69.6%; in [9], 98.4%; in test [10] it was 107%.
On to `C[N+]1(CC2CO2)CCCCCC1` (stereo not given), for which the growth in [1] was 110%; in test [2], 99.4%; in [3], 107%; in test [4], 103%; in test [5], 106%; in test [6], 113%. The growth in test [7] is 107%; in [8], 107%; in test [9], 105%; in test [10] it was 120%.
Take `NC1CCC(Nc2nc(NCc3ccc(-c4ccco4)nc3)c3ncn(C4CCCC4)c3n2)CC1` (stereo not given): the growth in test [1] was -18.1% (active); in test [2], -18.6% (active); in test [3], 21.4%; in test [4], -17.1% (active); in test [5], 4.97% (active); in test [6], -16.3% (active). Further, the growth in [7] is -70.6% (active); in test [8], 3.69% (active); in test [9], 8.51% (active); in test [10], -62.7% (active).
On to `O=C(Nc1cccc(Cl)c1)Nc1cc2ncncc2cc1OCc1cccc(F)c1`, for which the growth in test [1] is 20.6%; in [2], 37.1%; in test [3] it was 15.5%; in test [4], -4.3% (active); in [5], 4.36% (active); in test [6], -4.78% (active). Also, the growth in [7] was -8.47% (active); in test [8] it was 2.26% (active); in test [9] it was 39%; in [10] it was -69.6% (active).
For `COc1cc(C2=Nc3c/c(=C\c4c(O)[nH]c5ccc(Cl)cc45)ccc3=N2)cc(OC)c1OC`, the growth was 2.68% (active) in test [1]; 55.4% in test [2]; 57.2% in test [3]; -82% (active) in test [4]; 8.64% (active) in [5]; -61.5% (active) in test [6]. Moreover, the growth is 24.9% in test [7], 56.5% in [8], -6.36% (active) in test [9] and -41.1% (active) in test [10].
As for `Fc1ccc(-c2cc(C(Cl)Cl)no2)cc1`, the growth was 95.5% in test [1]; 87.2% in [2]; 93.4% in test [3]; 98.2% in test [4]; 101% in [5]; 99.4% in test [6]. The growth in [7] is 114%; in [8], 122%; in [9], 110%; in test [10], 115%.
For the compound `O=C(N/N=C/c1ccccc1O)c1ccccc1`, the growth was 41.3% in test [1]; 27.2% in test [2]; 34.3% in test [3]; 38.9% in test [4]; 9.53% (active) in [5]; 7.78% (active) in test [6]. The growth in test [7] was -4.7% (active); in test [8] it was 38.7%; in test [9], 17.9%; in test [10], 19.3%.
As to `CCOC(=O)c1sc(Nc2ncccn2)nc1-c1ccccn1`, the growth in test [1] was 84.4%; in [2], 92.8%; in [3] it was 85%; in [4], 92%; in test [5], 66.9%; in test [6], 97.5%. For the same compound, the growth was 85.7% in test [7], 84.3% in [8], 97.9% in [9] and 98.3% in test [10].
Turning to `COc1ccc(N2CCN(c3nc(-c4ccccc4)c(C#N)c(=O)[nH]3)CC2)cc1`, the growth in test [1] is 98.7%; in test [2] it was 107%; in test [3], 94.6%; in [4], 91.8%; in [5], 103%; in test [6], 92.4%. Moreover, the growth was 92.7% in test [7], 104% in test [8], 103% in [9] and 102% in test [10].
As to `Oc1ccccc1-c1nnc(Cn2c(Cc3cccc4ccccc34)nc3ccccc32)o1`, the growth is 90.8% in test [1]; 93.1% in [2]; 84.4% in test [3]; 87.6% in test [4]; 108% in [5]; 78.3% in [6]. In addition, the growth in [7] was 92.2%; in test [8], 100%; in test [9], 103%; in [10], 110%.
For the compound `CC(C)OCc1cc(CN2CCN(c3cccc(Cl)c3)CC2)c(O)c2ncccc12`, the growth in test [1] is -44.8% (active); in test [2] it was 1.5% (active); in [3] it was -10.6% (active); in test [4], -0.196% (active); in test [5] it was 0.361% (active); in test [6], -35.2% (active). The growth is -26.2% (active) in test [7], -5.68% (active) in test [8], 0.332% (active) in test [9] and -43.1% (active) in test [10].
In the case of `COc1ccc(Nc2nc(NCc3ccccc3)c3ccccc3n2)cc1`, the growth is 77.3% in test [1]; 6.99% (active) in test [2]; 41.1% in [3]; -48% (active) in test [4]; 3.09% (active) in test [5]; -4.85% (active) in test [6]. The growth in [7] was 50.1%; in test [8] it was 21.9%; in [9], 33.9%; in test [10], 43.6%.
`COc1ccc(-c2nc(-c3ccccc3)c(-c3ccccc3)[nH]2)cc1OC1CCCC1`: the growth was 73.1% in [1]; 88.9% in [2]; 66% in test [3]; 113% in test [4]; 61.4% in [5]; 12.6% in test [6]. Besides, the growth was 36.1% in [7], 61.8% in test [8], 78.6% in test [9] and 86.3% in [10].
For `COc1cc(/C=C/C(=O)c2cc(-c3ccc(C(F)(F)F)cc3)ccc2O)cc(OC)c1OC`, the growth is 64.3% in [1]; 84.1% in [2]; 82.1% in test [3]; 98.7% in test [4]; 56.5% in test [5]; 63.1% in [6]. Also, the growth is 40.8% in test [7], 81.4% in [8], 80.3% in test [9] and 71.6% in test [10].
As for `CN(C)c1ccc2c(c1)OC(N)=C(C#N)C2c1ccc2c(c1)CCCN2C` (stereo not given), the growth in test [1] is 33.3%; in test [2], 37.3%; in test [3] it was 52.3%; in [4] it was 31.7%; in [5], 12.4%; in [6], 47.1%. Also, the growth in test [7] was -26.4% (active); in [8] it was 27.5%; in test [9], 43.7%; in test [10], -10.2% (active).
With `CCc1ccc(-c2nnc(COc3ccc(-c4nc5cc(Cl)c(Cl)cc5[nH]4)cc3OC)o2)cc1`, the growth in [1] was 67.8%; in test [2] it was 103%; in test [3] it was 83.6%; in test [4], 102%; in [5], 24.5%; in test [6], 72.2%. In addition, the growth was 82.8% in [7], 39.3% in test [8], 77.1% in test [9] and 57.1% in test [10].
On to `CCCCCCN=C(N)CCCCCCCCCCC(N)=NCCCCCC`, for which the growth in [1] was 27.8%; in [2], 51.6%; in [3], 62.4%; in test [4], 18.5%; in test [5], 13.4%; in test [6], 8.01% (active). In addition, the growth in [7] was 23.9%; in [8], 33.7%; in [9], 37%; in test [10] it was -9.55% (active).
For the compound `COCCOC(=O)NC(=O)Nc1ccc(C(=O)c2ccc(Cl)cc2)cc1`, the growth in [1] is 36.2%; in test [2], 46.2%; in test [3] it was 57.9%; in [4] it was 28.5%; in test [5], 23.3%; in [6], 32.9%. For the same compound, the growth in test [7] is 10.7%; in test [8], 41.8%; in [9], 47%; in test [10] it was 13.4%.
On to `O=S(=O)(NCl)c1ccccc1`, for which the growth in test [1] is 104%; in test [2] it was 110%; in test [3], 88.1%; in test [4] it was 110%; in test [5], 105%; in test [6], 108%. For the same compound, the growth in test [7] was 99.6%; in test [8], 94.7%; in test [9], 95.9%; in [10], 113%.
`CCOC(=O)c1c(C)n(-c2ccc(Cl)cc2)c2ccc(OC(=O)/C=C/c3ccccc3)cc12`: the growth was 93.3% in [1]; 95.1% in [2]; 94.8% in test [3]; 95% in [4]; 99.1% in test [5]; 58% in [6]. Also, the growth in test [7] was 82.3%; in test [8] it was 67.7%; in [9] it was 94.3%; in test [10], 93.1%.
As for `CCCCCC(CCC)COC(=O)c1ccc(OC)cc1` (stereo not given), the growth is 97.4% in test [1]; 88.6% in [2]; 101% in [3]; 92.3% in test [4]; 111% in [5]; 93.7% in test [6]. The growth in [7] was 90.7%; in test [8] it was 80.9%; in [9] it was 101%; in [10] it was 105%.
As to `COc1nc2c(c(=O)[nH]1)C(c1ccc(Oc3ccnc4cc(Cl)ccc34)c(OC)c1)C=C(c1cc(OC)c(OC)c(OC)c1)N2` (stereo not given), the growth is 95.3% in test [1]; 96.6% in test [2]; 95.2% in [3]; 116% in test [4]; 102% in test [5]; 82.1% in test [6]. Besides, the growth in test [7] was 93.3%; in test [8] it was 101%; in test [9], 95%; in test [10], 102%.
Consider `O=C1CC[C@@H](C(=O)N[C@H]2CSSC[C@@H](C(=O)NCCc3ccccc3)NC(=O)[C@H](Cc3ccccc3)NC(=O)[C@@H]3CCCN3C(=O)[C@@H]3CCCN3C2=O)N1`, for which the growth was 92.7% in test [1]; 87.5% in [2]; 115% in [3]; 55.1% in test [4]; 101% in test [5]; 94.6% in [6]. The growth in test [7] is 96.2%; in [8] it was 86.2%; in test [9], 99%; in test [10], 119%.
Take `CN1CCN(c2nc(-c3cccnc3)nc3sc4c(c23)CCCCCC4)CC1`: the growth in test [1] is 93.7%; in test [2], 93.1%; in test [3] it was 99.3%; in test [4], 85.5%; in test [5], 98%; in test [6] it was -2.98% (active). For the same compound, the growth in test [7] was 103%; in test [8], 91.2%; in test [9], 92.8%; in test [10], 102%.
Take `Oc1ccc(Cn2cc3c(c2-c2ccccc2)CCc2cnoc2-3)cc1`: the growth in test [1] was 92.8%; in test [2], 96.4%; in test [3], 116%; in [4], 99.2%; in test [5], 105%; in test [6], 79.2%. Also, the growth in [7] was 84.5%; in test [8], 84.1%; in test [9], 92.9%; in test [10] it was 98%.
Turning to `COc1ccc2nc(C)cc(Nc3ccc(Cl)cc3)c2c1`, the growth in test [1] was 104%; in test [2], 99.9%; in test [3] it was 95.1%; in [4], 104%; in [5] it was 91.8%; in test [6], 156%. Also, the growth in test [7] was 105%; in [8] it was 92.2%; in test [9] it was 109%; in [10], 107%.

The values are drawn from PubChem BioAssay (NCI).
